Measured values published in ChEMBL document CHEMBL3433997, “St. Jude Leishmania screening dataset” (2016).

How the values were obtained:
Type in all cases: functional
[1] = molecular target: Solute carrier family 2, facilitated glucose transporter member 1 (Homo sapiens) (UniProt P11166); assay: ST_JUDE_LEISH: Cytotoxicity at 2uM final concentration against transgenic Leishmania Mexicana promastigotes LmGLUT1 that are glucose transport deficient and complemented with the human glucose transporter GLUT1. Activity is measured by DNA content using SYBR green in vitro
[2] = molecular target: Hexose transporter 1 (Plasmodium falciparum) (UniProt O97467); assay: ST_JUDE_LEISH: Cytotoxicity at 2uM final concentration against transgenic Leishmania Mexicana promastigotes LmPfHT that are glucose transport deficient and complemented with the Plasmodium falciparum hexose transporter. Activity is measured by DNA content using SYBR green in vitro
[3] = molecular target: Glucose transporter (Leishmania mexicana) (UniProt O61059); assay: ST_JUDE_LEISH: Cytotoxicity at 2uM final concentration against transgenic Leishmania Mexicana promastigotes LmGT2 that are glucose transport deficient and complemented with the L. Mexicana glucose transporter 2. Activity is measured by DNA content using SYBR green in vitro

Sequence of Solute carrier family 2, facilitated glucose transporter member 1 (Homo sapiens) (P11166 whole entry): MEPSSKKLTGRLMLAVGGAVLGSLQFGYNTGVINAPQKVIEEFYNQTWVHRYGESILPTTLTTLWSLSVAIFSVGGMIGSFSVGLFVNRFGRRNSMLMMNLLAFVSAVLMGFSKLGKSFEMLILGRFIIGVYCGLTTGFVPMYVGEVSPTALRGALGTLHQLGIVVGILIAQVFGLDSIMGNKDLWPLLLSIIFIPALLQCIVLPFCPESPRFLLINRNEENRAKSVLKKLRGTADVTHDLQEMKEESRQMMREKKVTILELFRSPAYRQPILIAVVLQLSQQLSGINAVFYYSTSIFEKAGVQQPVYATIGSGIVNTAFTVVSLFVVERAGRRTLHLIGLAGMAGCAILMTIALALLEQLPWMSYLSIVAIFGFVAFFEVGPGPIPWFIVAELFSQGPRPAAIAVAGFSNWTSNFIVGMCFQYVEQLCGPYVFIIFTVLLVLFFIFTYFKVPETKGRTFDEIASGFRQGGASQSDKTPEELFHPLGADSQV

Row | SMILES | inhibition [1] [%] | inhibition [2] [%] | inhibition [3] [%]
1 | Cc1ccc(N2CCc3c(-c4cc5cccnc5nc4C)cc(C)nc32)c(Cl)c1 | 4.06 | 6.18 | 3.42
2 | CCCCN(CCCC)CCCCNc1c2ccc(Cl)cc2nc2ccc(OC)cc12 | 14.5 | 17.5 | 13.3
3 | Cc1cc(NC(=O)c2coc3cc(F)c(N4CC(C)N(C)C(C)C4)cc23)cnc1-c1ccc(C#N)cc1 (configuration not stated) | 0.22 | -1 | -1.53
4 | Cc1cnc(NC(=O)c2cn(-c3ccccc3)nc2-c2cccs2)s1 | 14.6 | 13.2 | 13.9
5 | N=C(N)Nc1ccc(OCCCCCOc2ccc(NC(=N)N)c(Cl)c2)cc1Cl | -0.79 | -1.31 | -2.62
6 | CSc1ccc2ccccc2c1CNCCCCCCNCc1c(SC)ccc2ccccc12 | 1.24 | 0.13 | 1.41
7 | COc1ccc(NC(=O)N2CCCN(CCCCCNC(=O)/C=C/c3ccc(C(F)(F)F)cc3)CC2)cc1Cl | -0.26 | -1.14 | 2.8
8 | O=C(Nc1cccc(Cl)c1Cl)NC1CCN(Cc2cccc(O)c2)CC1 | 3.63 | 2.13 | 2.32
9 | O=C(c1cc(C(=O)Nc2ccccc2F)c(=O)n(-c2ccccc2F)c1)c1cc(Cl)ccc1O | 1.31 | -0.63 | -2.18
10 | CCOC(=O)c1ccc(-c2cnc(N)c(-c3nc4cccc(C)c4[nH]3)c2)cc1 | 6.18 | 6.96 | 4.47
11 | O=c1ccc(CNc2nc(NCCc3ccccc3)nc3cc(Cl)ccc23)c[nH]1 | 1.81 | 0.69 | 1.95
12 | COc1ccc2c(=NN=Cc3ccccc3Cl)cc(C)[nH]c2c1 | 0.91 | 0.95 | 0.2
13 | CC(C)(CNC(=O)[C@@H]1CCCN(CCOc2ccc(Cl)cc2)C1)c1nc(-c2ccc(Cl)c(O)c2)c(-c2ccncc2)[nH]1 | -1.34 | 2.16 | 0.11
14 | O=C(NCC1CC1)C1Cc2c([nH]c3ccc(Br)cc23)C2(CCN(CCc3ccccc3)CC2)N1 (configuration not stated) | 1.43 | -0.28 | 1.33
15 | Cc1nc(-c2nc(NCCc3c(C)noc3C)ncc2-c2ccsc2)sc1C | 1.02 | 1.58 | 2.5
16 | CCN(CCCN1CCCCC1)c1cc(C)nc(Nc2ccc(F)c(C(F)(F)F)c2)n1 | -1.41 | -1.38 | -0.24
17 | CCc1c(CCNCCCCCCNCCc2ccc(OC)c(OC)c2CC)ccc(OC)c1OC | 8.52 | 7.29 | 6.3

Row | SMILES | inhibition [1] [%] | inhibition [2] [%] | inhibition [3] [%]
18 | CCCOc1ccc2ccccc2c1CNCCCCCCNCc1c(OCCC)ccc2ccccc12 | 2.66 | 1.04 | -1.19
19 | O=C(Nc1ccc(-c2ccc(-c3nc4ccccc4[nH]3)s2)cc1)Nc1ccc(Cl)c(Cl)c1 | 9.56 | 8.71 | 11.2
20 | O=C(/C=C/c1ccc(Cl)c(Cl)c1)NCCCCCN1CCC(NC(=O)c2ccc(F)c(F)c2)CC1 | 3.18 | 5.17 | 6.18
21 | O=C(Nc1ccccc1C(F)(F)F)Nc1nn(Cc2c(F)cccc2Cl)cc1Br | 5.53 | 4.7 | 3.18
22 | COc1cc(CN2CCC(CO)(Cc3cccc(C(F)(F)F)c3)CC2)c(Cl)cc1O | 0.06 | -1.69 | -0.81
23 | COc1cc(/C=N/Nc2nc(Nc3ccccc3)nc(Nc3ccccc3)n2)ccc1OCc1ccccc1[N+](=O)[O-] | 4.18 | 3.92 | 0.87
24 | CC(=O)Nc1ncc(C(=O)Nc2ccc(-c3cccc(-c4nc5cc(C(F)(F)F)ccc5[nH]4)c3)cc2)s1 | -2.18 | -2.1 | -2.74
25 | COc1ccc(-n2ccnc2SCC(=O)Nc2cc(C)ccc2C)c(OC)c1 | 0.44 | 0.63 | 0.53
26 | CC(C)c1nc2c(N)nc(N)nc2nc1N | -0.33 | 0.25 | 1.01
27 | Cc1[nH]c(C)c(-c2ccc(Br)cc2)c(=O)c1Cl | 4.57 | 3.47 | 3.22
28 | O=c1nc(C=Cc2ccc(Br)cc2)oc2ccccc12 | 3.24 | 2.44 | 3.63
29 | OCCNc1nc(Nc2ccccc2)nc2ccccc12 | 8.68 | 7.01 | 2.07
30 | N#Cc1ccc2c(c1)CCN(CCC1CCC(NC(=O)/C=C/c3nc4ccccc4s3)CC1)CC2 (configuration not stated) | 1.83 | 0.31 | -0.08
31 | COCCCNc1sc(S(=O)(=O)c2ccccc2)nc1S(=O)(=O)c1ccc(C)cc1 | -0.53 | -2.3 | 1.51
32 | NC1=NC(c2ccccc2)(c2ccccc2)C(=O)N1CC1CCC1 | 0.06 | 2.21 | 0.31
33 | CC(CCc1ccccc1)NCC(O)c1ccc2c3c(cccc13)S(=O)(=O)N2C (configuration not stated) | 5.47 | 5.04 | 4.71
34 | CCc1cn2c3c(cc(C(=O)N[C@@H](Cc4ccccc4)[C@H](O)CNC4CCC4)cc13)N(C)S(=O)(=O)CC2 | 2.42 | 5.19 | 1.83
